Source: the supplement of paper PMC6555819

Tested on: VDR homodimer (NR concentration 270 nM)
Experiment: PBM binding z-score (relative to random genomic background probes); higher = stronger binding; sequences stand for … in GC…GCGATTGACAGCGTAGAATGAAGG
Method in brief: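 Probes were double-stranded and carried 34-nt variable regions with direct-repeat seeds, single-nucleotide variants, half-site ablations and random human genomic background sequences, printed on custom Agilent 4×180K protein-binding microarrays. Arrays were incubated 1 h with ligand-free nuclear receptor dimers in PBS pH 7.4, 2% milk, 0.02% Triton X-100, 1 mM DTT, 0.2 mg/mL BSA and 0.4 mg/ml salmon testes DNA. Antibodies against each partner (one per run) detected binding, and scanned fluorescence was regression-normalized. Binding z-scores use the random background probes as reference.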

Row | Sequence | PBM binding z-score
1 | TCTAGTTGGTAAAAGGTCACACACTCGAAATGCG | 2.75
2 | GATACAGGGTCAGCTAGAGGCCGGAGTATGGAAA | 0.333
3 | GGAACGAGGGCAAAGTTAATAGCATCTGTCGACG | 1.31
4 | CCTACTGGGCCATTCAGAGTTCATTGATCATATG | 5.74
5 | ACTACAGGGTCATCGTAGGCCAGAGTACGCACAG | 3.36
6 | CGAACTAGGTCAATGACAGGACAGTGAATAGTAA | 0.409
7 | ATATGTAGGTTACATCCGGGTCATTCAAGCTATG | 2.99
8 | CAAACTAGGTCACGGAGGTCAAAGTCCGTGCGTA | 5.9
9 | GGAACCAGGGCATTCGAGTTGATAGCATGGCGAT | 1.97
10 | TCTACTTGGTCAAAGGTCACACACTCGAAATGCG | 2.68
11 | AGAACGAGGGCACGCTGAGTTGATAGTAGAGTAG | 1.95
12 | CCTTACGGGTCACTGACAGGTTATATCATTTGGA | 1.32
13 | ATATCTAGGTAAAGATAGTTCAGTGAATGCAAAT | 0.327
14 | AGAACGAGGGCACGCCGAGTTGATAGCAGAGTAG | 1.81
15 | TCATATAGGTAAAAGGTGAAAGGCGGTGTGGTAA | 0.251
16 | AGTATGAGGTTATTAAGATCAGGGAATTGCGGTC | 1.41
17 | ATATGTATGTTACATCCGGGTCATTCAGGCTATG | 1.99
18 | CCTAGCAGGCAAATCTGGGTCACTCAAGGCTTGA | -0.357
19 | CCTACTGAGCCACGAAAGGTCATTGATTCAGTGA | 2.9
20 | CGTCCAAGGTCATAGGTCAGTGAAGAGATGACGG | 3.51
21 | GGAACGAGGGCATTCGAGTTGATAGCCTGGCGAT | 3.28
22 | CCTAGTTGGTCAGTAGGTCACACACCGGATATGA | 1.29
